Screening data as filed in PubChem.
Shown are actives, neighbours in structure and some others; about 2.1% of the full set was active somewhere.
U2OS ROS induce: inducers of reactive oxygen species in cancer cells. U2OS ROS induction, H2DCF-DA fluorescence. hit rate 2% among 46,000. ROS induction (% of piperlongumine), % at 10 µM; in the data active = ROS induction above about 79%, passing the limit was not always enough; inconclusive = no clear call, values can overlap the other calls;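 note: 0% = DMSO vehicle median and 100% = reference compound median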
YB-1 expr inh: YB-1 expression inhibition. delta delta Cp (YB-1 minus CDIP) (test concentration not listed). hit rate 0.37% among 30,000. U2OS, qRT-PCR YB-1 vs CDIP delta delta Cp, 16 h; hits give high values; zero = DMSO, each unit about twofold;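 active = delta delta Cp rounded down to an integer at or above 3, about 3 SD of DMSO wells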;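 note: higher means less YB-1 transcript or more CDIP transcript relative to DMSO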
Numbers without * were called inactive; u = inconclusive; x = no result shown.

SMILES | U2OS ROS induce | YB-1 expr inh
CCn1nc(C)c(Br)c1-c1nc(-c2ccccc2)no1 | -6 | x
CN(C(=O)Cn1nc(Cc2cccnc2)c2ccccc2c1=O)C1CCCCC1 | -7 | x
CCCc1cc(-n2cnc3ccccc32)n2c(nc3ccccc32)c1C#N | 37 | x
COc1ccc(-c2cc(C(F)(F)F)n3ncc(C(=O)NCc4nc5ccccc5[nH]4)c3n2)cc1OC | 151* | x
COc1ccc([Si](C)(C)[C@@H]2[C@@H](CCn3cc([C@H](O)c4ccccc4)nn3)O[C@]3(C(=O)N(Cc4cccc(N5CCOC5=O)c4)c4ccccc43)[C@H]2C)cc1 | 116* | -0.068
COCCOC(=O)N1C(=O)[C@@]2(c3cc(C#CC4=CCCCC4)ccc31)[C@H](C(=O)NC[C@H](O)c1ccccc1)[C@H]1C(=O)O[C@H](c3ccccc3)[C@H](c3ccccc3)N1[C@@H]2c1ccccc1OCCO | 65 | -0.58
COC(=O)c1ccc(NC(C)=O)cc1 | -1 | x
Cc1ccc(Cl)cc1N(CC(=O)Nc1c(F)cccc1F)S(C)(=O)=O | 156* | x
O=C(Nc1cc2c(ccc3ccccc32)oc1=O)c1ccccc1 | -2 | 3.3*
C[C@@H]1CCCCO[C@H](CN(C)C(=O)c2ccccc2)[C@@H](C)CN([C@H](C)CO)C(=O)c2cc(NC(=O)NC3CCCCC3)ccc2O1 | 21 | 0.058
C=C1C(=O)O[C@H]2[C@H]1C[C@H](OC(=O)/C(C)=C\C)/C(C)=C\CC[C@@]1(C)O[C@@H]21 | 139* | -0.29
N#Cc1c(-c2ccccc2Cl)c(C#N)c2nc3ccccc3n2c1N | 70 | x
C[C@H](CO)N1C[C@H](C)[C@@H](CN(C)C(=O)Nc2ccc3c(c2)OCO3)Oc2ccc(NC(=O)Nc3cccc4ccccc34)cc2C1=O | -9 | -0.2
Cc1ccc(S(=O)(=O)Nc2ccc3c(c2)CC(=O)N([C@H](C)CO)C[C@@H](C)[C@@H](CN(C)S(=O)(=O)c2ccc(Cl)cc2)O3)cc1 | 94* | 0.16
CC(O)c1cccc(NC(=O)c2cnn3c2NC(c2cccs2)CC3C(F)(F)F)c1 (stereo not given) | -1 | x
O=C(O)CCC(=O)c1ccc2c(c1)OCCCO2 | 10 | 0.09
COc1ccc(NC(=O)N(C)C[C@@H]2Oc3ncc(C#CCN(C)C)cc3C(=O)N([C@H](C)CO)C[C@@H]2C)cc1 | -6 | 0.24
CN(C1CCCCC1)S(=O)(=O)N1CCCC(C(=O)O)C1 (stereo not given) | 28 | x
O=C(CSc1nc2ccccc2[nH]1)n1c2ccccc2c2ccccc21 | -17 | x
COc1ccc(S(=O)(=O)n2nccc2-c2ccc(-c3cccs3)s2)cc1OC | 11 | x
Nc1cc(N)nc(SCC(=O)N2CCN(c3ccc(Cl)cc3)CC2)n1 | 86* | x
COCCOC(=O)N1C(=O)[C@@]2(c3cc(C#Cc4ccc(OC)cc4)ccc31)[C@H](c1ccccc1OCCO)N1[C@H](c3ccccc3)[C@H](c3ccccc3)OC(=O)[C@H]1[C@@H]2C(N)=O | 74 | 0.27
C=C(C(=O)O)[C@@H]1CC[C@@]2(C)CCC=C(C)[C@@H]2C1 | -4 | -0.12
CC(O)(CC(=O)O)CC(=O)OCC1OC(Oc2c(-c3ccc(O)cc3)oc3cc(O)cc(O)c3c2=O)C(O)C(O)C1O (stereo not given) | -8 | -0.14
Cc1ccc(-c2nn3c(C)nnc3c3ccccc23)cc1S(=O)(=O)NCc1ccco1 | 125* | x
SMILES | U2OS ROS induce | YB-1 expr inh
Cc1noc(C)c1NC(=O)Nc1ccc2c(c1)CC(=O)N([C@H](C)CO)C[C@H](C)[C@H](CN(C)Cc1ccc3c(c1)OCO3)O2 | 4 | -0.054
CCN(CC(=O)Nc1ccc(C)c(C)c1)S(=O)(=O)c1ccc(C)cc1 | -2 | x
CC(C)c1cc(NC2CCCCC2)n2c(nc3ccccc32)c1C#N | 164* | x
C[C@@H]1CCCCO[C@H](CN(C)C(=O)Nc2cccc3ccccc23)[C@@H](C)CN([C@H](C)CO)C(=O)c2cc(NS(=O)(=O)c3ccccc3)ccc2O1 | 56 | -0.23
NC(=S)N1C(c2ccccc2)CCN1c1ccccc1 (stereo not given) | 6 | x
CCC(C)S(=O)(=O)c1oc(-c2ccc(C)cc2)nc1S(=O)(=O)c1ccccc1 (stereo not given) | 219* | x
C=CCNC(=O)[C@@H]1[C@H]2C(=O)O[C@H](c3ccccc3)[C@H](c3ccccc3)N2[C@H](c2ccccc2OCCO)[C@@]12C(=O)N(C(=O)OCCOC)c1ccc(C#Cc3ccc(OC)cc3)cc12 | 34 | -0.34
CC(=O)Oc1ccc2occ(C(=O)CCN(C)C)c2c1 | 98* | -0.12
COc1cc(/C=C/C(=O)CC(=O)/C=C/c2ccc(O)c(OC)c2)ccc1O | 43 | -0.15
COC(=O)c1cc(NC(=O)c2cccc(Cl)c2)cc(C(=O)OC)c1 | -7 | x
CCCN1CC=C2C(C#N)=C(N)C(C#N)(C#N)C3(C(=O)Nc4ccccc43)C2C1 (stereo not given) | 38 | 0.36
O=C(Nc1ccc([N+](=O)[O-])cc1O)Nc1ccccc1Br | -5 | 3*
CC1=C(C(=O)Nc2ccccc2Cl)C(c2cc(Br)ccc2OCC(N)=O)NC(=S)N1 (stereo not given) | 7 | x
COc1ccc(NC(=O)N(C)C[C@@H]2Oc3ccc(NC(=O)c4ccncc4)cc3CC(=O)N([C@H](C)CO)C[C@H]2C)cc1 | 94* | -0.08
O=C(Nc1cccc(-c2nc3cccnc3s2)c1)C1CC1 | 69 | x
c1ccc(Cn2c(-c3ccccc3)nc3ccccc32)cc1 | -1 | x
